Experiment [1] is described as follows: qHTS RealTime-Glo MT Cell Viability Assay in HEK293 cells - 0 hour (AID 1224880). Further: top concentration of the series differs between compounds; nearly all actives have a fitted effect of over 45% in size. The procedure, abridged:
(§1)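 Luminescence readout at each listed time point; HEK293, 600 cells/well, RealTime-Glo MT reagent added with cells; compounds pinned (23 nL in DMSO) after 5 h at 37 C; continuous culture at 37 C.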
On the technique in general: In qHTS, concentration-response curves come from the screen itself.

The nature of experiment [2]: A CellTox Green Cytotoxicity Assay to monitor cytotoxicity in HEK293 cells - 32 hour (AID 1224881). Further: nearly all actives have a fitted effect of over 40% in size. Further: potency means the concentration at half of the fitted maximal effect. An outline of the steps: (§2)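 Read-out: fluorescence of a cell-impermeant cyanine dye staining DNA of dead cells, proportional to cytotoxicity. HEK293, 600 cells/well with reagent, compound (23 nL DMSO) added after 5 h; reads at 0, 8, 16, 24, 32, 40 h.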
Experiment [3] in a line: A CellTox Green Cytotoxicity Assay to monitor cytotoxicity in HepG2 cells - 0 hour (AID 1224882). Further: nearly all actives have a fitted effect of over 35% in size. An outline of the steps:
(§3)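 HepG2, 600 cells/well premixed w/ CellTox Green; 5 h settle, 37 C/5% CO2; pintool cpd add (DMSO); 37 C, 40 h; fluorescence read at 0, 8, 16, 24, 32, 40 h.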

Experiment [4] is described as follows: A CellTox Green Cytotoxicity Assay to monitor cytotoxicity in HepG2 cells - 32 hour (AID 1224883). Further: nearly all actives have a fitted effect of over 50% in size. Further: potency means the concentration at half of the fitted maximal effect. An outline of the steps:
as §3

The nature of experiment [5]: A CellTox Green Cytotoxicity Assay to monitor cytotoxicity in HEK293 cells - 8 hour (AID 1224884). Further: nearly all actives have a fitted effect of over 35% in size. Further: potency means the concentration at half of the fitted maximal effect. An outline of the steps:
as §2

Experiment [6] can be described thus: qHTS RealTime-Glo MT Cell Viability Assay in HepG2 cells - 16 hour (AID 1224885). Further: nearly all actives have a fitted effect of over 50% in size. The procedure, abridged: (§4)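 Cell number in HepG2 cultures estimated from NanoLuc luminescence generated by metabolic reduction of a prosubstrate by living cells. The homogeneous, nonlytic format allowed repeated reads at 0, 8, 16, 24, 32 and 40 h of compound exposure.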
The nature of experiment [7]: qHTS RealTime-Glo MT Cell Viability Assay in HEK293 cells - 24 hour (AID 1224886). Further: top concentration of the series differs between compounds; nearly all actives have a fitted effect of over 50% in size. An outline of the steps: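 Homogeneous bioluminescent viability format in HEK293 cells (600 cells/well). Following 5 h at 37 C/5% CO2, 23 nL compound was pintooled; the signal was measured repeatedly during 40 h incubation.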
Experiment [8] is described as follows: qHTS RealTime-Glo MT Cell Viability Assay in HEK293 cells - 8 hour (AID 1224887). Further: top concentration of the series differs between compounds; nearly all actives have a fitted effect of over 50% in size. The procedure, abridged: as §1
A short description of experiment [9]: A CellTox Green Cytotoxicity Assay to monitor cytotoxicity in HEK293 cells - 16 hour (AID 1224888). Further: nearly all actives have a fitted effect of over 35% in size. Further: potency means the concentration at half of the fitted maximal effect. The procedure, abridged:
as §2

Experiment [10] is described as follows: qHTS RealTime-Glo MT Cell Viability Assay in HepG2 cells - 0 hour (AID 1224889). Further: nearly all actives have a fitted effect of over 50% in size. The procedure, abridged:
as §4

Experiment [11] can be described thus: A CellTox Green Cytotoxicity Assay to monitor cytotoxicity in HepG2 cells - 8 hour (AID 1224890). Further: nearly all actives have a fitted effect of over 45% in size. The procedure, abridged:
as §3

Experiment [12] can be described thus: qHTS assay to identify small molecule antagonists of the estrogen receptor alpha (ER-alpha) signaling pathway using the BG1 cell line in the presence of 0.1 nM 17-beta-estradiol - cell viability counter screen (AID 1259241). Further: nearly all actives have a fitted effect of over 40% in size. The procedure, abridged: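 VM7Luc4E2 cells (endogenous ER-alpha, 4×ERE-luciferase), hormone-starved 5 days in charcoal-stripped FBS, were treated with compounds plus 0.1 nM 17beta-estradiol for 22 hr at 37C; viability read in same wells as CellTiter-Fluor live-cell protease fluorescence.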

Experiment [13] in a line: qHTS assay to identify small molecule antagonists of the androgen receptor (AR) signaling pathway using the MDA cell line in the presence of 0.5 nM R1881 - cell viability counter screen (AID 1259242). Further: nearly all actives have a fitted effect of over 45% in size. The procedure, abridged:
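Live-cell protease fluorescence, CellTiter-Fluor, 30 min at 37C. Cells: MDA-kb2, 3,000/well, preincubated 5 hr. Compounds plus 0.5 nM R1881 final, 16 hr, 37C, 0% CO2.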

Experiment [14] addresses Androgen receptor (Homo sapiens) (UniProt P10275). Put plainly: qHTS assay to identify small molecule antagonists of the androgen receptor (AR) signaling pathway using the MDA cell line in the presence of 0.5 nM R1881 (AID 1259243). Further: nearly all actives have a fitted effect of over 50% in size. Further: potency means the concentration at half of the fitted maximal effect. The procedure, abridged:
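MDA-kb2, MMTV-luc (AR/GR elements); 3,000 cells/well; cpd + 0.5 nM R1881 final; 16 hr 37C, 0% CO2; ONE-Glo 30 min RT; luminescence.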

The target of experiment [15] is Estrogen receptor (Homo sapiens) (UniProt P03372). Put plainly: qHTS assay to identify small molecule antagonists of the estrogen receptor alpha (ER-alpha) signaling pathway using the BG1 cell line in the presence of 0.1 nM 17-beta-estradiol (AID 1259244). Further: nearly all actives have a fitted effect of over 50% in size. The procedure, abridged:
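Luminescence after ONE-Glo (30 min, room temperature) measured ERE-luciferase activity in VM7Luc4E2 cells treated 22 h with compound and 0.1 nM final 17beta-estradiol as stimulator.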

A short description of experiment [16]: qHTS assay to identify small molecule HDAC inhibitors (AID 1259364). Further: potency means the concentration at half of the fitted maximal effect.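 Further: wild-type HCT-116 cells with endogenous class I/II HDAC activity; nearly all actives have a fitted effect of over 45% in size.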 An outline of the steps: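 HCT-116 (wild type), 1,500 cells/well, overnight; compound 2 hr 37C 5% CO2; HDAC-Glo I/II reagent 30 min RT; luminescence readout.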
The nature of experiment [17]: qHTS assay to identify small molecule HDAC inhibitors - cell viability counter screen (AID 1259365). An outline of the steps: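 Wild-type HCT-116 cells were seeded at 1,500 per well, incubated overnight at 37 C, then exposed to compounds in DMSO for 2hr. Viability was read by CellTiter-Glo luminescence after 30min at room temperature.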
The nature of experiment [18]: qHTS assay to identify small molecule agonists of the sonic hedgehog signaling (Shh) pathway - cell viability counter screen (AID 1259366). Further: nearly all actives have a fitted effect of over 50% in size. The procedure, abridged:
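NIH/3T3-derived 3T3 Gli1-Luc cells (stable Gli1-responsive firefly luciferase reporter) were seeded, rested 4 hr at 37 C/5% CO2, then exposed to compounds in DMSO for 24 hr; viability was read by CellTiter-Fluor fluorescence in the same wells.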

Experiment [19] is described as follows: qHTS assay to identify small molecule antagonists of the sonic hedgehog signaling (Shh) pathway - cell viability counter screen (AID 1259367). Further: nearly all actives have a fitted effect of over 55% in size. Further: potency means the concentration at half of the fitted maximal effect. The procedure, abridged: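 CellTiter-Fluor signal in conditioned medium-stimulated 3T3 Gli1-Luc cells, 23 hr compound exposure, 37C.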

Where “and” joins values, the source holds several entries; their conditions need not be identical. Equal values may be shown once. Results filed as inconclusive are left out. Where a structure was tested more than once in an assay, its records may differ in their call. Calls of active or inactive are those of the source. The call rests on the fitted dose curve; in most records, active means well fitted curve in the direction sought with a large enough effect in the repeat runs; inconclusive means weak or mixed curves; inactive means no such curve, though single readings can be large; an effect the other way counts as inactive or inconclusive.

Sequence of Androgen receptor (Homo sapiens) (P10275 whole entry, looked up): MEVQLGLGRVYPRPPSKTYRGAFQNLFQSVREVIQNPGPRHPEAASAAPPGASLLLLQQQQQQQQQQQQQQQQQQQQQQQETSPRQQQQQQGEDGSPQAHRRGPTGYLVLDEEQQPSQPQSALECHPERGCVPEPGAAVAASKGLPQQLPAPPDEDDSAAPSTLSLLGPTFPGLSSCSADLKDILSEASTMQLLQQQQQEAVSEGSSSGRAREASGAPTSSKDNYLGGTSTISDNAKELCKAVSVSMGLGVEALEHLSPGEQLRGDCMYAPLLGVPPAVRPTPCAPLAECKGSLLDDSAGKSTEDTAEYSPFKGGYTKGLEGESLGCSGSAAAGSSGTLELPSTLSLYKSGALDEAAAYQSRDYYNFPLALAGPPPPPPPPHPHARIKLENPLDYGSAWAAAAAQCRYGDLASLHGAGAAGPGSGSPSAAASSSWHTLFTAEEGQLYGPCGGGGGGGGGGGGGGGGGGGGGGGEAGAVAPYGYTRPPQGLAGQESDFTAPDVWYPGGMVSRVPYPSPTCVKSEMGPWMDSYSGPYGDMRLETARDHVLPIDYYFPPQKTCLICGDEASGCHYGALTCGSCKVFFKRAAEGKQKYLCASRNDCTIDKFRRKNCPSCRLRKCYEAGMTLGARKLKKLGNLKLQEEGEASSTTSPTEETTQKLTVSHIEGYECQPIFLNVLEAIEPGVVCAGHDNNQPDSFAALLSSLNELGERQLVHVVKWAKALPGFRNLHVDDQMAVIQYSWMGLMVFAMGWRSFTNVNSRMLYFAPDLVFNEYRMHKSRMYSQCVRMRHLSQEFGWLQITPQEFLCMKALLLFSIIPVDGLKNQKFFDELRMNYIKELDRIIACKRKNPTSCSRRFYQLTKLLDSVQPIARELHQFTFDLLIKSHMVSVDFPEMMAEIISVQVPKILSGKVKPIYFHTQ
Sequence of Estrogen receptor (Homo sapiens) (P03372 whole entry, looked up): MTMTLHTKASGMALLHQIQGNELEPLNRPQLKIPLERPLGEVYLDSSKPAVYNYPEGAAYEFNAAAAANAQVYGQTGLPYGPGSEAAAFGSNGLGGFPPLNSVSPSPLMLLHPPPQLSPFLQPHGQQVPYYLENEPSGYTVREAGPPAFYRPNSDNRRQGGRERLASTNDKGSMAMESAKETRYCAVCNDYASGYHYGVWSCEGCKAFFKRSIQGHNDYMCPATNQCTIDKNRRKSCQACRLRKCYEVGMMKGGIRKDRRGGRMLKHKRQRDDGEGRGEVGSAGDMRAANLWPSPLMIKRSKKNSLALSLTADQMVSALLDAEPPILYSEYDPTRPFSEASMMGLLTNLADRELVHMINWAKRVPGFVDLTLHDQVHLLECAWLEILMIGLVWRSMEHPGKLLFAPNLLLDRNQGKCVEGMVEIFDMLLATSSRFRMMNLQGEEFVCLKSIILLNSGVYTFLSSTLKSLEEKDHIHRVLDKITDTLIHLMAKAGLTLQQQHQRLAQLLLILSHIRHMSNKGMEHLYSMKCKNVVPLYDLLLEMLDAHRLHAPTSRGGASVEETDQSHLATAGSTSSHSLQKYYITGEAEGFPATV

`CCCCNC(=O)n1c(NC(=O)OC)nc2ccccc21`: the Potency entry in [1], in experiment [2], in experiment [3], in experiment [5], in experiment [6] and in [7] was “inactive” throughout. Moreover, the Potency entry in experiment [8], in experiment [9], in experiment [10], in experiment [11], in experiment [12] and in experiment [13] was “inactive” in each case. Besides, the Potency entry in [14], in experiment [15] and in [18] was “inactive” throughout. Also, the Potency was 12.2 µM (active) and inactive in experiment [4]; 21.6 µM (active) and 19.3 µM (active) in [16]; 60.8 µM (active) and inactive in experiment [19]. Besides, the call in [17] was inactive.

As to `COC(=O)c1sccc1S(=O)(=O)NC(=O)Nc1nc(C)nc(OC)n1`, the Potency result in experiment [1], in [2], in experiment [3], in experiment [4], in [5] and in experiment [6] was “inactive” throughout. In addition, the Potency entry in experiment [7], in experiment [8], in experiment [9], in experiment [10], in [11] and in experiment [12] was “inactive” throughout. Also, the Potency entry in [13], in experiment [15], in experiment [18] and in [19] was “inactive” each time. Besides, the outcome in [17] was inactive.

Regarding `c1ccc(-c2cccc(-c3ccccc3)c2)cc1`, the Potency result in experiment [1], in [2], in experiment [3], in experiment [4], in experiment [5] and in [6] was “inactive” throughout. The Potency entry in [7], in experiment [8], in experiment [9], in [10], in experiment [11] and in experiment [12] was “inactive” in each case. Moreover, the Potency entry in experiment [13], in experiment [15], in experiment [16], in experiment [18] and in experiment [19] was “inactive” in each case. Further, in experiment [17], the call was inactive.

`OCC(O)CO`: the Potency entry in experiment [1], in experiment [2], in [3], in [4], in experiment [5] and in [6] was “inactive” in each case. Also, the Potency result in [7], in experiment [8], in experiment [9], in [10], in experiment [11] and in experiment [12] was “inactive” each time. The Potency result in experiment [13], in experiment [15], in experiment [18] and in experiment [19] was “inactive” in each case. Also, the result in [17] was inactive.

As to `Cc1ccccc1[N+](=O)[O-]`, the Potency entry in experiment [1], in [2], in [3], in experiment [4], in experiment [5] and in [6] was “inactive” throughout. In addition, the Potency entry in [7], in [8], in [9], in experiment [10], in experiment [11] and in [12] was “inactive” in each case. Besides, the Potency result in [13], in experiment [15], in [16], in experiment [18] and in experiment [19] was “inactive” throughout. Moreover, in [17], the molecule was classed as inactive.

As for `CC(C)(OOC(C)(C)c1ccccc1)c1ccccc1`, the Potency entry in [1], in experiment [3], in experiment [4], in experiment [5], in experiment [6] and in [7] was “inactive” each time. In addition, the Potency entry in experiment [8], in experiment [10], in experiment [11], in [12], in experiment [13] and in [16] was “inactive” each time. Besides, the Potency entry in [18] and in [19] was “inactive” throughout. Also, the Potency is 24.2 µM (active) and 49 µM (active) in experiment [2]; 43.6 µM (active) in [9]; 24 µM (active) in [14]. Also, in experiment [17], the call was inactive.

For `COP(=O)(OC)OC`, the Potency entry in experiment [1], in experiment [2], in experiment [3], in experiment [6], in experiment [7] and in [8] was “inactive” throughout. Also, the Potency entry in experiment [9], in experiment [10], in experiment [11], in [12], in experiment [13] and in [15] was “inactive” each time. Moreover, the Potency result in [16], in experiment [18] and in experiment [19] was “inactive” throughout. Also, the Potency is 24.7 µM (active) and inactive in experiment [4]; 39.2 µM (active) and inactive in experiment [5]; 61.6 µM (active) and inactive in experiment [14]. Besides, the result in experiment [17] was inactive.

The values above are taken from PubChem BioAssay (Tox21).
